PubChem BioAssay AID1159580 (chemical genetic matrix, 2015)
Several values for one entry are separate records, joined by “and”; a condition that tells them apart may be missing. Equal entries are not always repeated. Out of some 5,500 compounds screened, about 2,000 (36%) were called active. Roughly 18% stayed inconclusive and do not appear here. Cut-off read from the data, not from the text of the source: active = normalized growth mostly below about 0.91 (no sharp cut-off); inconclusive = no clear call, values can overlap the other calls; inactive = mostly above about 0.92. This is one part of the list.

Experiment: chemical genetic growth profiling, strain panel (AID 1159580);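 note: tested at 20 µM; growth read once vehicle control cultures reached saturation at 30 °C; 1 = growth at the plate median or of vehicle wells; lower values mean less growth of the strain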
Settings: S. cerevisiae deletion strains, growth OD

Measured: normalized growth

CC(C(=O)O)c1ccc2c(c1)[nH]c1ccc(Cl)cc12 (configuration not stated)
1 (inactive) and 0.303 (active): locus YHR030C, strain SLT2, stronger effect = lower value
1 (inactive) and 0.272 (active): locus YJL095W, strain BCK1, stronger effect = lower value
active: locus YHR079C, strain IRE1, stronger effect = lower value 0.369 | locus YIL125W, strain kgd1, stronger effect = lower value 0.929 | locus YJR066W, strain TOR1, stronger effect = lower value 0.492
inactive: locus YAL013W, strain DEP1, stronger effect = lower value 1.02 | locus YAL021C, strain ccr4, stronger effect = lower value 0.949 | locus YAL026C, strain drs2, stronger effect = lower value 0.953 | locus YAL030W, strain snc1, stronger effect = lower value 0.979 | locus YBL061C, strain skt5, stronger effect = lower value 0.955 | locus YBR009C, strain hhf1, stronger effect = lower value 0.979 | locus YBR021W, strain FUR4, stronger effect = lower value 1 | locus YBR023C, strain chs3, stronger effect = lower value 0.973 | locus YBR171W, strain sec66, stronger effect = lower value 0.981 | locus YBR229C, strain ROT2, stronger effect = lower value 1.01 | locus YBR231C, strain swc5, stronger effect = lower value 0.981 | locus YBR279W, strain paf1, stronger effect = lower value 0.957 | locus YCL011C, strain gbp2, stronger effect = lower value 1 | locus YCL016C, strain dcc1, stronger effect = lower value 0.951 | locus YCL029C, strain bik1, stronger effect = lower value 0.982 | locus YCL061C, strain MRC1, stronger effect = lower value 0.978 | locus YCL069W, strain vba3, stronger effect = lower value 1.01 | locus YCR088W, strain abp1, stronger effect = lower value 0.973 | locus YDL005C, strain med2, stronger effect = lower value 0.975 | locus YDL035C, strain GPR1, stronger effect = lower value 1 | locus YDL040C, strain nat1, stronger effect = lower value 0.978 | locus YDL074C, strain BRE1, stronger effect = lower value 1.03 | locus YDL101C, strain DUN1, stronger effect = lower value 1.02 | locus YDL134C, strain PPH21, stronger effect = lower value 1.01 | locus YDL185W, strain tfp1, stronger effect = lower value 0.948 | locus YDL192W, strain arf1, stronger effect = lower value 0.954 | locus YDR001C, strain nth1, stronger effect = lower value 0.996 | locus YDR069C, strain doa4, stronger effect = lower value 0.984 | locus YDR101C, strain arx1, stronger effect = lower value 0.972 | locus YDR137W, strain rgp1, stronger effect = lower value 0.945 | locus YDR150W, strain NUM1, stronger effect = lower value 1.02 | locus YDR159W, strain sac3, stronger effect = lower value 0.895 | locus YDR162C, strain NBP2, stronger effect = lower value 1.02 | locus YDR195W, strain ref2 1.01 | locus YDR297W, strain sur2, stronger effect = lower value 0.983 | locus YDR318W, strain mcm21, stronger effect = lower value 0.972 | locus YDR334W, strain swr1, stronger effect = lower value 0.994 | locus YDR335W, strain msn5, stronger effect = lower value 0.984 | locus YDR388W, stronger effect = lower value 0.978 | locus YDR392W, strain spt3, stronger effect = lower value 0.832 | locus YDR502C, strain sam2, stronger effect = lower value 0.999 | locus YEL003W, strain gim4, stronger effect = lower value 0.996 | locus YEL037C, strain rad23, stronger effect = lower value 0.99 | locus YEL061C, strain CIN8 (second series), stronger effect = lower value 0.975 | locus YEL061C, strain CIN8, stronger effect = lower value 1 | locus YER015W, strain faa2, stronger effect = lower value 1 | locus YER016W, strain bim1, stronger effect = lower value 0.978 | locus YER110C, stronger effect = lower value 0.971 | locus YER111C, strain swi4, stronger effect = lower value 0.99 | locus YER155C, strain BEM2 (second series), stronger effect = lower value 0.952 | locus YER155C, strain BEM2, stronger effect = lower value 0.997 | locus YER167W, strain BCK2, stronger effect = lower value 1 | locus YFR010W, strain ubp6, stronger effect = lower value 0.999 | locus YGL078C, strain dbp3, stronger effect = lower value 0.988 | locus YGL086W, strain mad1, stronger effect = lower value 0.983 | locus YGL167C, strain pmr1, stronger effect = lower value 1 | locus YGL173C, strain kem1, stronger effect = lower value 0.961 | locus YGL227W, strain vid30, stronger effect = lower value 1 | locus YGL240W, strain doc1, stronger effect = lower value 0.92 | locus YGL248W, strain PDE1, stronger effect = lower value 1.01 | locus YGL253W, strain hxk2, stronger effect = lower value 0.968 | locus YGR078C, strain PAC10, stronger effect = lower value 1.02 | locus YGR135W, strain pre9, stronger effect = lower value 0.995 | locus YGR229C, strain SMI1, stronger effect = lower value 1.04 | locus YGR252W, strain gcn5, stronger effect = lower value 0.885 | locus YHR013C, strain ard1, stronger effect = lower value 0.96 | locus YHR027C, strain rpn1, stronger effect = lower value 0.991 | locus YHR079C, strain IRE1 (second series), stronger effect = lower value 0.976 | locus YHR094C, strain hxt1, stronger effect = lower value 0.987 | locus YHR129C, strain ARP1, stronger effect = lower value 1 | locus YHR142W, strain chs7, stronger effect = lower value 0.971 | locus YHR200W, strain rpn10, stronger effect = lower value 0.98 | locus YIL066C, strain RNR3, stronger effect = lower value 0.994 | locus YIL073C, strain SPO22, stronger effect = lower value 0.971 | locus YIR030C, strain dcg1, stronger effect = lower value 0.992 | locus YJL092W, strain hpr5, stronger effect = lower value 0.982 | locus YJL095W, strain BCK1 (second series), stronger effect = lower value 0.988 | locus YJL115W, strain asf1, stronger effect = lower value 0.985 | locus YJL129C, strain trk1, stronger effect = lower value 0.912 | locus YJL134W, strain LCB3, stronger effect = lower value 1.01 | locus YJL154C, strain vps35, stronger effect = lower value 0.99 | locus YJL164C, strain tpk1, stronger effect = lower value 0.982 | locus YJL166W, strain qcr8, stronger effect = lower value 1 | locus YJL168C, strain set2, stronger effect = lower value 0.983 | locus YJL187C, strain SWE1 (second series), stronger effect = lower value 1.01 | locus YJL187C, strain SWE1, stronger effect = lower value 0.97 | locus YJR043C, strain POL32, stronger effect = lower value 1.01
